Screens: PubChem BioAssay, several laboratories
Shown are actives, neighbours in structure and some others; about 2.4% of the full set was active somewhere.
p97 ATPase inh: human p97 ATPase inhibition; P55072; recombinant p97 ATPase, Kinase-Glo ATP luminescence, 3 h; inhibition, % at 8 µM; 0.42% of 220,000 active; in the data active means inhibition above about 15%
PGE2 EP2 inh: blocks the human prostaglandin E2 receptor EP2. inhibition, % at 25 µM. C6 glioma cells expressing human EP2, cAMP TR-FRET; cells stimulated with saturating PGE2. 0.52% of 260,000 active. P43116;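 active means percent inhibition above 40 after rounding to a whole number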;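 further: rat C6 glioma host cells with rolipram phosphodiesterase inhibitor present; the protocol text gives 20 µM as final concentration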
Target sequence (P43116 whole entry, looked up): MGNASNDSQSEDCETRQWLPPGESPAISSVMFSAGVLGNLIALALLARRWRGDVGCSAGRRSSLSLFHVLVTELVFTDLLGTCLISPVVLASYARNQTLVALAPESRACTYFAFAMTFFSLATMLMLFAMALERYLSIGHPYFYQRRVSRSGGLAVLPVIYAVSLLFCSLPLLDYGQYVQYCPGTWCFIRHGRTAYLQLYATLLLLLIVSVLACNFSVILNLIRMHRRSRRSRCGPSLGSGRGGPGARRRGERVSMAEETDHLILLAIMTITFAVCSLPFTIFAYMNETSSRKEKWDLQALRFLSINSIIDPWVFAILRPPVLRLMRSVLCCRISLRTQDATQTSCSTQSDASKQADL
Hck-Nef inh: inhibitors of human Hck kinase activated by Nef; inhibition, % at 20 µM; Recombinant Hck-YEEI plus Nef, Z-Lyte FRET kinase assay; P08631; 0.68% of 220,000 active;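 active means Hck-Nef kinase inhibition above about 50%, limit read from the data; inactive means inhibition below that limit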
EP2 modulator: EP2 receptor (human) modulation | P43116 | EP2-expressing cells, cAMP HTRF FRET, PGE2 co-stimulation | induction, % at 25 µM | 0.83% of 260,000 active | AID 940;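 active means compounds whose cAMP rise, as percent of the full-agonist control response, exceeds 60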;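 further: rat C6 glioma line stably carrying human EP2 under a CMV promoter; the protocol text gives 20 µM as final concentration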
Arbovirus inh: antivirals against arbovirus infection; arbovirus infection cell-based antiviral screen; inhibition, % at 10 µM; 0.37% of 200,000 active; in the data active means inhibition above about 30%
p97 inh conf: confirmation of human p97 ATPase inhibitors. shares compounds with p97 ATPase inh. recombinant p97 ATPase, Kinase-Glo ATP luminescence. inhibition, % at 8 µM. 44% of 760 active;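 active means percent inhibition of p97 ATPase above a set limit, the primary screen's mean plus 3 SD, cut at about 15% in these data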
Large screens that a line does not name were inactive (follow-up assays come after a bar, where shown); ! = not active in a repeat.

N#Cc1c(NC(=O)c2ccccc2Cl)n(Cc2ccccc2)c2nc3ccccc3nc12	p97 ATPase inh 38 | p97 inh conf 47
O=C(NC1CCCCC1)C(c1ccccn1)N(Cc1ccccc1Cl)C(=O)Cc1cccs1 (stereo unspecified)	none (no result: p97 ATPase inh, Hck-Nef inh, Arbovirus inh)
CCOc1cc(C2C3=C(CCCC3=O)N(C)C3=C2C(=O)CCC3)cc(Cl)c1OC	none (no result: p97 ATPase inh, Hck-Nef inh, Arbovirus inh)
Cc1ccccc1CN1C2=NCCCN2c2ccccc21	p97 ATPase inh 15 | p97 inh conf inactive
CCn1c(SCC(=O)Nc2cccc(Cl)c2)nnc1C1CC1	none (no result: p97 ATPase inh, Hck-Nef inh, Arbovirus inh)
COCCCNC(=O)c1cc2ccc(OC(=O)c3cc4ccccc4oc3=O)cc2oc1=O	none (no result: p97 ATPase inh, Hck-Nef inh, Arbovirus inh)
O=C1CCc2cc(S(=O)(=O)NC(CN3CCOCC3)c3ccccc3)ccc2N1 (stereo unspecified)	none (no result: p97 ATPase inh, Hck-Nef inh, Arbovirus inh)
NC(=O)c1sc2nc(-c3ccco3)ccc2c1N	p97 ATPase inh 24 | p97 inh conf inactive
Cn1nnc2cc(C(=O)N3CCSCC3)ccc21	p97 ATPase inh 17 | p97 inh conf inactive
O=C(O)CSc1cc(NS(=O)(=O)c2cccc([N+](=O)[O-])c2)c2ccccc2c1O	p97 ATPase inh 27 (no result: Arbovirus inh) | p97 inh conf 40
Cc1cc(/C=C2\NC(=O)NC2=O)c(C)n1-c1ccc(N2CCOCC2)cc1	p97 ATPase inh 17 (no result: Arbovirus inh) | p97 inh conf inactive
CC(C)OC(=O)c1cc(C(=O)c2cc(Br)ccc2O)coc1=N	none
Cc1nc(S/C(=C\c2ccc(-c3ccc(C(=O)O)c(Cl)c3)o2)C(=O)O)n[nH]1	p97 ATPase inh 53 (no result: Arbovirus inh) | p97 inh conf 44
NC(=O)CSc1nnc(-c2cccc(F)c2)o1	none (no result: p97 ATPase inh, Hck-Nef inh, Arbovirus inh)
Nc1c(N2CCCC2)cc(Cl)c2nonc12	p97 ATPase inh 32 | p97 inh conf 20
O=C(O)CCC(=O)NCCCn1ccnc1	none (no result: p97 ATPase inh, Hck-Nef inh, Arbovirus inh)
Cc1cc2cc(C)c3nnc(SCC(=O)Nc4ccccc4F)n3c2cc1C	none (no result: p97 ATPase inh, Hck-Nef inh, Arbovirus inh)
Cc1c(Br)c(=O)oc2c(Br)c(O)c(O)cc12	p97 ATPase inh 24 | p97 inh conf 31
COc1ccc2cc(C#N)c(SCC(=O)N3CC(=O)Nc4ccccc43)nc2c1	p97 ATPase inh 15, EP2 modulator 73! (no result: Arbovirus inh) | p97 inh conf inactive
CN(Cc1ccc(OCC(O)CN2CCCCC2)cc1)Cc1ccnc2ccccc12 (stereo unspecified)	none
CCC12CN3CCN(CC(C3)/C1=N\NC(=O)c1ccc(C(C)(C)C)cc1)C2	p97 ATPase inh 21 | p97 inh conf inactive
COc1ccc(-c2cc(=O)[nH][nH]2)cc1	none
Cc1ccc(-c2c(C)nn3c(N(C)CCO)c4c(nc23)CCC4)cc1	none (no result: p97 ATPase inh, PGE2 EP2 inh, Hck-Nef inh, Arbovirus inh)
CC(C)(C)Nc1nc(NC(C)(C)C)nc(-n2ccnc2)n1	p97 ATPase inh 15 | p97 inh conf inactive
CCOC(=O)CSc1nc2cc(OCC)ccc2cc1C#N	none
COCCn1c(SCC(=O)Nc2ccccc2Br)nc2sc3c(c2c1=O)CCC3	none (no result: p97 ATPase inh, Hck-Nef inh, Arbovirus inh)
COCCNC(=O)CN(CC1CCCO1)C(=O)CCC(=O)Nc1ccccn1 (stereo unspecified)	none
COc1ccc(-c2cc(=O)n(CCC#N)[nH]2)cc1	p97 ATPase inh 25 | p97 inh conf inactive
COCC1CCCCN1Cc1cn[nH]c1-c1ccc2cc(OC)ccc2c1 (stereo unspecified)	p97 ATPase inh 17 | p97 inh conf inactive
CC(=O)c1sc(C(C)(C)C)cc1NC(=O)/C=C/C(=O)O	p97 ATPase inh 15 (no result: Arbovirus inh) | p97 inh conf inactive
CC(NC(=O)CC(c1ccccc1)c1cc(Cl)ccc1O)c1ccccc1 (stereo unspecified)	p97 ATPase inh 15 | p97 inh conf inactive
Cc1cc(C)n(-c2nc(NC(C)(C)C)nc(NC(C)(C)C)n2)n1	none
COc1ccc(Oc2nc(-c3ccccc3)ncc2C(=O)O)cc1	none
Nc1cc(-c2ccncc2)c[nH]c1=O	p97 ATPase inh 23 | p97 inh conf inactive
CCOc1ccc(NC(=O)Nc2ccc3c(c2)N(C)C(=O)CS3)cc1	none
Cc1ccc(S(=O)(=O)N2CCOCC2)cc1C(=O)Nc1ccc(-c2cn3ccsc3n2)cc1	p97 ATPase inh 17 | p97 inh conf 21
O=C1C=C(Nc2ccccc2)c2ccccc2C1=O	none
O=C1C2=C(Nc3ncnn3C2c2ccc(Cl)cc2)c2ccccc21 (stereo unspecified)	none (no result: p97 ATPase inh, Hck-Nef inh, Arbovirus inh)
CCN(CC)c1ccc2c(C)c(CC(C)=O)c(=O)oc2c1	none (no result: p97 ATPase inh, Hck-Nef inh, Arbovirus inh)
O=C1C=C(Nc2ccccc2C(=O)O)c2ccccc2C1=O	p97 ATPase inh 23 (no result: Arbovirus inh) | p97 inh conf 21
COc1cc2c(cc1NC(=O)CSc1nnc(Cc3cccs3)n1C)oc1ccccc12	p97 ATPase inh 22 | p97 inh conf 17
N=C1/C(=C/c2cccn2Cc2ccc(Cl)cc2)C(=O)N=C2SC=CN12	none
COc1ccc(CN2CCc3c(nc(C)[nH]c3=O)C2)cc1O	none (no result: p97 ATPase inh, Hck-Nef inh, Arbovirus inh)
CSC1=NC(=O)/C(=C\c2cccc3ccccc23)S1	p97 ATPase inh 15 | p97 inh conf inactive
Cc1ccc(SC/C(O)=C(\C#N)c2nc3ccccc3s2)cc1	p97 ATPase inh 21 | p97 inh conf 39
N=C1/C(=C\c2ccc(SCc3ccco3)o2)C(=O)N=C2SC=NN12	p97 ATPase inh 18 | p97 inh conf 16
Cc1ccc(-c2cccc(C(=O)NCCc3ccccc3)n2)c2ccccc12	none
CN=C(NC(=O)Nc1c(C)cccc1C)NC(=O)Nc1c(C)cccc1C	none
COc1ccc(C2C3=C(CC(C)(C)CC3=O)OC3=C2C(=O)CC(C)(C)C3)cc1COC(C)=O	none (no result: p97 ATPase inh, Hck-Nef inh, Arbovirus inh)
CSc1ccc(C2C3=C(CC(C)(C)CC3=O)Nc3cc4c(cc32)OCO4)cc1 (stereo unspecified)	none (no result: p97 ATPase inh, Hck-Nef inh, Arbovirus inh)
CN=C(N)NC(=O)Nc1c(C)cccc1C	p97 ATPase inh 15 (no result: Arbovirus inh) | p97 inh conf inactive
Nc1ccc(N2CCCCC2)c2nonc12	p97 ATPase inh 44 | p97 inh conf inactive
CC(C)(C)c1ccc(Cn2nnc3c(=O)[nH]c(C4CCCN(C(=O)C5CCC5)C4)nc32)cc1 (stereo unspecified)	none (no result: p97 ATPase inh, Hck-Nef inh, Arbovirus inh)
Cc1nc2c(-c3ccc(F)cc3)c(C)nn2c(N2CCC(O)CC2)c1C	none (no result: p97 ATPase inh, Hck-Nef inh, Arbovirus inh)
CC(=O)Oc1cc2c3c(c1)/C(=C1/SC(=S)NC1=O)C(=O)N3C(C)(C)C=C2C	p97 ATPase inh 25 (no result: Arbovirus inh) | p97 inh conf 45
CCc1cccc2c(C(=O)COC(=O)c3ccc([N+](=O)[O-])s3)c[nH]c12	none
Clc1ccccc1C1CC(c2ccccc2)=Nc2ccccc2N1 (stereo unspecified)	p97 ATPase inh 15, EP2 modulator 62 (no result: Arbovirus inh) | p97 inh conf inactive
CN1CCC(NCc2ccccc2F)C(c2ccccc2)C1 (stereo unspecified)	none (no result: p97 ATPase inh, PGE2 EP2 inh, Hck-Nef inh, Arbovirus inh)
Cc1ccc2nc(SCC(=O)NCc3ccco3)c(C#N)cc2c1	none
Cc1ccc(-c2nn(-c3ccccc3)cc2NC(=O)CCl)cc1	p97 ATPase inh 16 | p97 inh conf 29
COc1ccc(-n2c(NC(=O)c3ccco3)c(C#N)c3nc4ccccc4nc32)cc1	p97 ATPase inh 32 | p97 inh conf 29
COc1ccc2[nH]c3nc(SCC(=O)N(C)C4CCCCC4)nnc3c2c1	none (no result: p97 ATPase inh, Hck-Nef inh, Arbovirus inh)
COc1ccc(N(CC(=O)N/N=C/c2cc(Br)c(C)o2)S(=O)(=O)c2ccc(NC(C)=O)cc2)cc1	p97 ATPase inh 15 | p97 inh conf inactive
O=S(=O)(c1ccc(Cl)cc1)c1snnc1-c1ccccc1	p97 ATPase inh 16 | p97 inh conf inactive
CC(=O)Nc1ccc(/C=N/NC(=O)c2cc(-c3ccco3)nc3ccccc23)cc1	none (no result: Arbovirus inh)
CCC(C)NC(=O)c1ccc(CSc2nc3ccncc3n2Cc2ccc(F)cc2)cc1 (stereo unspecified)	none
NC1=NC2(CCCCC2)N(c2cccc(Cl)c2)C(N)=N1	p97 ATPase inh 25 | p97 inh conf inactive
COc1ccc2c(c1)c(C(=O)COC(C)=O)c(C)n2C	none (no result: p97 ATPase inh, Hck-Nef inh, Arbovirus inh)
CCCc1nc(C(N)=O)c2[nH]c(=O)n(-c3cccc(OC)c3)c2n1	none (no result: p97 ATPase inh, PGE2 EP2 inh, Hck-Nef inh, Arbovirus inh)
